Measurements from PubChem BioAssay (Tox21).
Inconclusive results are not listed. Calls of active or inactive are those of the source. Unless noted, calls come from the whole dose curve; as a rule, active = well fitted curve in the direction sought with a large enough effect in the repeat runs; inconclusive = weak or mixed curves; inactive = no such curve, though single readings can be large; an effect the other way counts as inactive or inconclusive.

Key:
[1] = biological target: Retinoic acid receptor RXR-alpha (Homo sapiens) (UniProt P19793); assay: qHTS assay to identify small molecule agonists of the RXR signaling pathway (AID 1159527; calls by dose curve; note: nearly all actives have a fitted effect of over 35% in size)
In short: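 qHTS of the Tox21 10K library in GeneBLAzer RXR-alpha HEK 293T cells carrying a beta-lactamase reporter […]; 16 hr treatment, 9-cis retinoic acid as agonist control, FRET read-out.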

[2] = qHTS assay to identify small molecule agonists of the RXR signaling pathway - cell viability counter screen (AID 1159529); note: series mostly up to about 77 µM; nearly all actives have a fitted effect of over 50% in size
In short: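 Cell viability is measured by CellTiter-Glo luminescence, 30 min at room temperature, in wells already read for beta-lactamase. Engineered HEK 293T cells (RXR-alpha-UAS-bla) are dosed 16 hr at 37 C. Tetraoctyl ammonium bromide serves as positive control.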

[3] = qHTS assay to identify small molecule antagonists of the retinoid acid receptor (RAR) signaling pathway - cell viability counter screen (AID 1159551); note: nearly all actives have a fitted effect of over 35% in size
In short: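 Viability of C3RL4 cells is quantified from ATP by luminescence after 6 h treatment at 37 C with compounds and 1 uM retinol.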

[4] = qHTS assay to identify small molecule antagonists of the retinoic acid receptor (RAR) signaling pathway (AID 1159552; note: nearly all actives have a fitted effect of over 50% in size)
In short: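 Quantitative HTS in C3RL4 RARE-luciferase reporter cells. Compounds were added with 1 uM (final) retinol; luminescence was read after 6 hr.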

[5] = qHTS assay to identify small molecule agonists of the retinoic acid receptor (RAR) signaling pathway (AID 1159553)
In short: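 Compounds dissolved in DMSO were pinned onto C3RL4 cells seeded the previous day, and plates were held 6 hr at 37 C. RARE-driven luciferase output was then read by luminescence.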

[6] = biological target: Luciferin 4-monooxygenase (Photinus pyralis) (UniProt P08659); assay: qHTS assay to identify small molecule inhibitors of firefly luciferase (AID 1224835); note: series mostly up to about 120 µM; nearly all actives have a fitted effect of over 25% in size
In short: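 Inhibition of purified Photinus luciferase is measured by luminescence. Substrate levels (D-luciferin, ATP) sit at their KM values. Each compound is tested in a concentration series.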

[7] = qHTS assay to identify small molecule agonists of the constitutive androstane receptor (CAR) signaling pathway - cell viability counter screen (AID 1224836); note: series mostly up to about 92 µM; nearly all actives have a fitted effect of over 45% in size
In short: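 Counter screen multiplexed with the CAR reporter readout: HepG2 cells co-transfected with hCAR and the CYP2B6-2.2kb construct receive a 15-concentration compound series and 0.75 uM PK11195 (final), then CellTiter-Fluor fluorescence is read after 23 h.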

[8] = biological target: Nuclear receptor subfamily 1 group I member 3 (Homo sapiens) (UniProt Q14994); assay: qHTS assay to identify small molecule antagonists of the constitutive androstane receptor (CAR) signaling pathway (AID 1224838); note: nearly all actives have a fitted effect of over 40% in size
In short: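 CITCO-stimulated (50 nM final) HepG2 cells stably transfected with hCAR and CYP2B6-2.2kb luciferase were exposed to compounds at 15 concentrations for 24 h at 37 C/5% CO2. A luciferase reagent was added and luminescence recorded after 30 min.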

[9] = biological target: Nuclear receptor subfamily 1 group I member 3 (Homo sapiens) (UniProt Q14994); assay: qHTS assay to identify small molecule agonists of the constitutive androstane receptor (CAR) signaling pathway (AID 1224839); note: series mostly up to about 92 µM; nearly all actives have a fitted effect of over 15% in size
In short: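 A 15-concentration quantitative screen uses HepG2 cells co-transfected stably with human CAR and CYP2B6-2.2kb reporter. Treatment lasts 24 h with 0.75 uM PK11195 final present; ONE-Glo luminescence is the signal.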

[10] = qHTS assay to identify small molecule antagonists of the estrogen related receptor signaling pathway with the pleiotropic PPARgamma coactivator (PGC) from Tox21 10K library - cell viability counter screen (AID 1224840; active = well fitted cell-killing curve with a large enough effect in the repeat runs, not every such curve was filed as active; note: nearly all actives have a fitted effect of over 40% in size)
In short: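 Viability counter screen, PGC/ERR cells: 17.5 h compound exposure at 37 C, CellTiter-Fluor fluorescence endpoint.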

[11] = qHTS assay to identify small molecule agonists of the estrogen related receptor signaling pathway with the pleiotropic PPARgamma coactivator (PGC) from Tox21 10K library (AID 1224842); note: nearly all actives have a fitted effect of over 15% in size
In short: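 Luminescence from One-Glo (30 min, room temperature) measured after PGC/ERR cells had 18 h at 37 C with pinned compound (23 nL in DMSO). Cells had been seeded at 2,000 per well and pre-incubated 6 h.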

[12] = qHTS assay to identify small molecule antagonists of the constitutive androstane receptor (CAR) signaling pathway - cell viability counter screen (AID 1224837); note: series mostly up to about 92 µM; nearly all actives have a fitted effect of over 45% in size
In short: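 In quantitative HTS format, compounds at 15 concentrations were applied to HepG2 cells double-transfected with hCAR and CYP2B6-2.2kb under 50 nM CITCO stimulation; live-cell protease activity was read after 23 hr via CellTiter-Fluor.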

[13] = qHTS assay to identify small molecule antagonists of the estrogen related receptor signaling pathway with the pleiotropic PPARgamma coactivator (PGC) from Tox21 10K library (AID 1224841; call rule not given here; note: series mostly up to about 92 µM; actives are mostly falling curves and most rising ones were filed inactive; nearly all actives have a fitted effect of over 50% in size)
In short: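 In the PGC/ERR line, DMSO solutions of test chemicals are pin-delivered to 2,000 cells/well six hours after dispensing. Following eighteen hours' incubation, One-Glo reagent is added and luminescence recorded.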

[14] = qHTS assay to identify small molecule antagonists of the estrogen related receptor (ERR) signaling pathway from Tox21 library - cell viability counter screen (AID 1224834); note: nearly all actives have a fitted effect of over 30% in size
In short: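 In this quantitative HTS format, ERR cells receive compounds in DMSO and are incubated for 17.5 h at 37 C. Live-cell protease activity is then detected with CellTiter-Fluor.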

Measured: Potency

Chain of Retinoic acid receptor RXR-alpha (Homo sapiens) (P19793 whole entry, looked up): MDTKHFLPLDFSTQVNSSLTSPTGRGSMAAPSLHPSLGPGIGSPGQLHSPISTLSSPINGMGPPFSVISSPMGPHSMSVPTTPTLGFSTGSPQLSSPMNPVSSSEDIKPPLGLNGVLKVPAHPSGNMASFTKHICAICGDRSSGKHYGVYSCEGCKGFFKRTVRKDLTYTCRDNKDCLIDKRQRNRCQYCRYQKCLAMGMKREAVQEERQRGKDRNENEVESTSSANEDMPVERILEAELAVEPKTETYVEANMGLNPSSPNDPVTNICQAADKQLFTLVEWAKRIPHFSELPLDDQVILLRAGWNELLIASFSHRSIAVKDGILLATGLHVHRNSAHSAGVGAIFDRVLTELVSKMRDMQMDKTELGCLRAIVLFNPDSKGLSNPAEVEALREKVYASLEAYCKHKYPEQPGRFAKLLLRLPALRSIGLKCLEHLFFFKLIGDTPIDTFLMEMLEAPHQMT
Chain of Luciferin 4-monooxygenase (Photinus pyralis) (P08659 whole entry, looked up): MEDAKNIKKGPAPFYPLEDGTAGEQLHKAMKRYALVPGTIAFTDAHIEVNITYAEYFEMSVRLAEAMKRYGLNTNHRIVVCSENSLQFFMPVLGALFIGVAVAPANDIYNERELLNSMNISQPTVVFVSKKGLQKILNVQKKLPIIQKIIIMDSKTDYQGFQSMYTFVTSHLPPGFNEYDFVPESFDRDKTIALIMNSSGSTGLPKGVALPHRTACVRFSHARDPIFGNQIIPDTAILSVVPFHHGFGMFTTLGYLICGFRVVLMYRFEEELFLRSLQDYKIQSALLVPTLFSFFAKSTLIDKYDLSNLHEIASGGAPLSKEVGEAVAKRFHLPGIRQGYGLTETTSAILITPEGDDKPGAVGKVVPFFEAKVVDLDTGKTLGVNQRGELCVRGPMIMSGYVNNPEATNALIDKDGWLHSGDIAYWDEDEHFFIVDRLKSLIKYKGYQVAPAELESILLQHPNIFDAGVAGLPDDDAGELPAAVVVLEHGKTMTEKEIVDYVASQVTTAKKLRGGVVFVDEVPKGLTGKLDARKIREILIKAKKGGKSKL
Chain of Nuclear receptor subfamily 1 group I member 3 (Homo sapiens) (Q14994 whole entry, looked up): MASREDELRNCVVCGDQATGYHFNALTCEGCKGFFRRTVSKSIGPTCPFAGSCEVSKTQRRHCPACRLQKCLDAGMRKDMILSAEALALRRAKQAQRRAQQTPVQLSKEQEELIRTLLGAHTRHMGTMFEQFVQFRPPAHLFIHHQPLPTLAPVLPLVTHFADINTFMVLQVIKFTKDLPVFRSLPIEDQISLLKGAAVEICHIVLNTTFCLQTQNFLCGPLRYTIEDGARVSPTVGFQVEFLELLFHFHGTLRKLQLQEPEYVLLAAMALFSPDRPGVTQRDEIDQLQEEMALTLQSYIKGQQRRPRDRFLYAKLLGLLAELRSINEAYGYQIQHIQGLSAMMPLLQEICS

C=CCOCC(CC)(CO)COCC=C
not listed: [12] | [13] | [14]
inactive: all other assays above

O=C(O)CNC(=O)c1ccc([N+](=O)[O-])cc1
not listed: [14]
inactive: all other assays above

COc1ccc2c(c1)c(CC(=O)OCC(=O)O)c(C)n2C(=O)c1ccc(Cl)cc1
not listed: [8] | [14]
inactive: all other assays above

CCCC(=O)O[C@]1(C(=O)CO)CC[C@H]2[C@@H]3CCC4=CC(=O)CC[C@]4(C)[C@H]3[C@@H](O)C[C@@]21C
not listed: [5]
inactive: all other assays above

CN1N=C(C(N)=O)CCC1=O
not listed: [5]
inactive: all other assays above

CC(=O)CC(C)(C)C1CCCCC1
not listed: [10] | [13] | [14]
inactive: all other assays above

CO/N=C(/C(=O)N[C@@H]1C(=O)N2C(C(=O)OCOC(=O)C(C)(C)C)=C(C)CS[C@H]12)c1csc(N)n1
not listed: [9] | [10] | [14]
inactive: all other assays above

Cc1cc2c(cc1S(N)(=O)=O)S(=O)(=O)CCC2
not listed: [5]
inactive: all other assays above

CCOC(=O)CCC(C)=O
not listed: [14]
inactive: all other assays above

CN(C)CCCSc1ccccc1NC(=O)/C=C/c1ccccc1
not listed: [12] | [13] | [14]
inactive: all other assays above
